In the library only some 11% were active in any assay of this set; here they are far more common.
Pf growth 48h = inhibits P. falciparum growth in the first generation, 48 h | P. falciparum luciferase growth in erythrocytes, 48 h | Potency, µM (top dose mostly 28.7 µM), for the others: top-dose activity change, negative = inhibition, usual class: inhibitors | 310,000 compounds, 5.9% hits; further: on the % scale 0 is the no-effect control and ±100 the full control effect
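In quantitative HTS format, infected erythrocytes bearing luciferase-reporter parasites were treated for a single generation at 37 C. Luminescence after adding detection reagent served as the growth measure.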
Pf growth 96h = P. falciparum growth inhibition at 96 hours | Potency, µM (series often up to 28.7 µM), inactives show at the highest dose activity change, negative = inhibition, hits mostly inhibitors | 320,000 compounds, 6.9% hits | P. falciparum luciferase reporter growth, 96 h | AID 504834; further: on the % scale 0 is the no-effect control and ±100 the full control effect
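Erythrocytes infected with luciferase-expressing P. falciparum were dispensed at 2% hematocrit and 0.05% parasitemia (final), then incubated with compounds 96 hours at 37 C in 5% CO2. Luminescence after detection reagent addition reported growth.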
AmpC inh detg = inhibitors of E. coli AmpC beta-lactamase with detergent; P00811; AmpC hydrolysis of nitrocefin, absorbance 480 nm, 0.01% Triton; Potency, µM (top dose mostly 114 µM), for the others: at the highest dose activity change, negative = inhibition, usual class: inhibitors; 370,000 compounds, 0.041% hits; AID 485294;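 further: 0% = no-compound wells and -100% = no-enzyme wells; nearly all actives have a fitted effect of over 25% in size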
Target sequence (P00811 whole entry, looked up): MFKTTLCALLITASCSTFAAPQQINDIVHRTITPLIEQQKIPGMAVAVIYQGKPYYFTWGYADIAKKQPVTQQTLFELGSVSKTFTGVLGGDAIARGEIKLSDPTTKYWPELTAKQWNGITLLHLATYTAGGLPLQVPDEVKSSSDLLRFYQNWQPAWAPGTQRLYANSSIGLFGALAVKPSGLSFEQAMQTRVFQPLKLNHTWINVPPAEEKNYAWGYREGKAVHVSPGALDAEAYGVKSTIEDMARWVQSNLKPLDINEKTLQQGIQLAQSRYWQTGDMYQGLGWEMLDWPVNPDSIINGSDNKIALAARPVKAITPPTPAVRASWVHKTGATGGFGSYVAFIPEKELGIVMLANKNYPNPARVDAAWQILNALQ
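20 mM phosphate pH 7.0 + 0.01% (detergent screen) or 0.0001% Triton X-100; 5.3 nM AmpC reagent; cpd preinc 15 min RT; nitrocefin (800 uM stock) to start; A480 q20 s × 4 min; Activity was normalised to no-enzyme and no-compound control wells.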
AMA1-RON2 inh = disrupts binding of P. falciparum AMA1 to RON2. AlphaScreen AMA1-biotinylated RON2 peptide binding. Potency, µM (titrated, usually from 58.2 µM), without a hit: at the top dose activity change, negative = inhibition, actives largely listed as inhibitors. 360,000 compounds, 0.2% hits. AID 720542;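 further: 0% = vehicle wells and -100% = peptide control; nearly all actives have a fitted effect of over 45% in size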
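AMA1 (3D7) with his tag at 25 nM final met compounds first, then biotinylated RON2 peptide at 25 nM; detection used donor plus acceptor beads, 10 µg/mL apiece, read by AlphaScreen after 30 min at room temperature.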
AmpC no deterg = inhibitors of E. coli AmpC beta-lactamase without detergent. AmpC nitrocefin hydrolysis, absorbance 480 nm, 0.0001% Triton. Potency, µM (doses to about 57.1 µM), without a hit: top-dose activity change, negative = inhibition, actives largely listed as inhibitors. 330,000 compounds, 0.52% hits;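 further: plate controls were no compound for no effect and no enzyme for full effect; nearly all actives have a fitted effect of over 20% in size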
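20 mM phosphate pH 7.0 + 0.01% (detergent screen) or 0.0001% Triton X-100; 5.3 nM AmpC reagent; cpd preinc 15 min RT; nitrocefin (800 uM stock) to start; A480 q20 s × 4 min; Activity was normalised to no-enzyme and no-compound control wells.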
HCV inhibitor = HCV inhibition; Huh7.5.1 HCVcc-Cre infection, luciferase reporter, 44 h; Potency, µM (highest dose often 41.8 µM), for inactives: at the highest dose activity change, negative = inhibition, usual class: inhibitors; 340,000 compounds, 3.4% hits; AID 651820; further: on the % scale 0 is the no-effect control and ±100 the full control effect
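Whole-lifecycle infectious HCVcc-Cre system; cells 1,000/well, compound then virus (~0.5 moi) added 4 h after plating, 44 h culture. Luciferase read 15 sec following 15 min substrate incubation, room temp.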
HCV inh confirm = HCV inhibition, cherry-pick confirmation. shares compounds with HCV inhibitor. HCVcc-Cre infectious virus cell assay, luciferase, inhibition. Potency, µM (titrated, usually from 41.8 µM), for the others: at the highest dose activity, negative = inhibition, hits mostly inhibitors. 640 compounds, 78% hits. AID 720575; further: nearly all actives have a fitted effect of over 80% in size
HCV host tox = host cell cytotoxicity counter-screen for HCV inhibitors. 640 compounds, 22% hits. Potency, µM (doses to about 41.8 µM), without a hit: top-dose activity change, negative = cytotoxicity, usual class: inhibitors. HCV host cell line cytotoxicity counterscreen. shares compounds with HCV inhibitor. AID 720576;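 further: 44 h compound exposure; on the % scale 0 is the no-effect control and ±100 the full control effect; nearly all actives have a fitted effect of over 55% in size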
* hit, by the source's call; u = inconclusive; x = no result given; [ ] = remark or other dose. The call rests on the fitted dose curve; in most records, active means well fitted curve in the direction sought with a large enough effect; inconclusive means small, poorly fitted or top-dose-only effect, or another doubt; inactive means no such curve, though single readings can be large; an effect the other way counts as inactive or inconclusive. Potency means the concentration at half of the fitted maximal effect.

SMILES	Pf growth 48h	Pf growth 96h	AmpC inh detg	AMA1-RON2 inh	AmpC no deterg	HCV inhibitor	HCV inh confirm	HCV host tox
CC1CCN(C(=O)Cn2c(=O)n(CCCCCC(=O)NCc3ccccc3Cl)c(=O)c3sccc32)CC1	x	x	17.8%	x	x	x	x	x
COc1ccc(S(=O)(=O)Nc2cccc(-c3ccc(N4CCCCCC4)nn3)c2)c(OC)c1	-3.7%	u	-6.9%	-12.0%	-46.4%	3.55µM*	19.9µM*	-15.3%
NC(=S)NN=C1c2ccccc2-c2cc(Br)ccc21	x	x	x	6.8%	x	u	6.28µM*	-32.6%
Cc1sc2ncnc(N3CCCCC3C)c2c1C (stereo not drawn)	7.7%	-11.3%	-18.7%	-12.9%	-7.8%	u	x	x
CCCCC1NC(=S)N(C2CCCCC2)C1=O (stereo not drawn)	24.5%	3.2%	-2.0%	-21.8%[2.32 µM]	-20.9%	9.6%	x	x
CCOC(=O)c1c(C)[nH]c(C)c1S(=O)(=O)N1CCC(C(=O)Nc2ccc(OC)c(OC)c2)CC1	x	x	-1.7%	x	x	x	x	x
CCc1ccccc1NC(=O)CN(C)S(=O)(=O)c1ccc(-c2ccc(=O)[nH]n2)s1	u	u	u	11.6%	2.7%	2.0%	x	x
COc1cccc(CN(Cc2ccco2)c2cnc(S(C)(=O)=O)nc2C(=O)Nc2cccc(Cl)c2C)c1	x	x	-7.2%	x	x	x	x	x
COc1cc(-c2nc(-c3ccc4c(c3)-c3ccccc3S4(=O)=O)c(-c3ccccc3)[nH]2)cc(OC)c1OC	1.85µM*	2.4%	-4.2%	13.9%	-7.6%	2µM*	1.99µM*	u
Nc1nc2ccc([N+](=O)[O-])cc2[nH]1	u	-13.2%	-4.7%	-9.6%	-21.0%	-4.9%	x	x
CN(C)S(=O)(=O)c1ccc(C(=O)Nc2nc(-c3cc4ccccc4o3)cs2)cc1	-15.9%	u	-6.6%	0.0%	-54.6%	u	x	x
CCCC(=O)NNc1c2ccccc2nc2ccccc12	-25.7%	9.28µM*	0.4%	10.2%	-25.7%	1.41µM*	0.56µM*	0.499µM*
C/C(=N\NC(=S)Nc1cc(S(=O)(=O)N2CCOCC2)ccc1Cl)c1ccccc1F	76.8%	-23.6%	-7.7%	5.6%	-44.6%	u	22.3µM*	u
COc1ccc(-c2csc(NC(C)c3nc4cc(Cl)c(Cl)cc4n3CCCO)n2)cc1 (stereo not drawn)	x	x	x	29.1%	x	8.91µM*	12.5µM*	11.1%
Cc1cc(Oc2ccc(N)cn2)ccc1Cl	23.9%	3.2%	0.5%	-3.2%	-11.6%	u	u	48.6%
CCOC(=O)c1c(-c2ccccc2)oc2ccc(O)cc12	50.8%	65.0%	u	3.5%	-26.1%	2.82µM*	14.1µM*	-30.4%
O=C(C1COc2ccccc2O1)N1CCN(c2ccccc2Cl)CC1 (stereo not drawn)	-17.7%	u	-4.2%	-4.1%	-0.3%	-2.0%	x	x
COc1ccc(Cn2c(=O)n(Cc3ccco3)c(=O)c3oc4ccccc4c32)cc1	x	x	-4.4%	x	x	x	x	x
CC(=O)Nc1ccc(NC(=S)NC(=O)c2ccc(-c3ccccc3)cc2)cc1	x	x	x	0.5%	x	-19.9%	x	x
CN/N=C(\Cc1nc2ccccc2[nH]1)c1ccc([N+](=O)[O-])cc1	u	u	2.3%	22.7%	-36.8%	-24.0%	x	x
CC(=O)Nc1ccc(NC2=C(Cl)C(=O)c3ccccc3C2=O)cc1	0.0%	18.1%	16.9%	-0.6%	-19.9%	3.16µM*	25µM*	22.3µM*
COc1ccc(C(=O)N2CCC(c3ccncc3)CC2)cc1OC	x	x	6.5%	x	x	x	x	x
Oc1c(N=Nc2ccccn2)ccc2ccccc12	u	8.28µM*	-8.7%	u	-14.9%	2.51µM*	17.7µM*	u
CCOC(=O)CN1C(=O)c2cccnc2Oc2ccccc21	x	x	3.1%	x	x	x	x	x
O=C1/C(=C/c2cccnc2)Oc2cc(OS(=O)(=O)c3ccc(F)cc3)ccc21	x	u	1.3%	-4.0%	-11.2%	4.47µM*	25µM*	-28.7%
SMILES	Pf growth 48h	Pf growth 96h	AmpC inh detg	AMA1-RON2 inh	AmpC no deterg	HCV inhibitor	HCV inh confirm	HCV host tox
COc1cc(/C=C/C(=O)NC2CCCCC2)cc(OC)c1OC	-14.9%	u	-1.1%	-4.0%	-18.5%	u	u	25.4%
CCOC(=O)C1=C(Nc2ccccc2)CC(C)(O)C(C(=O)OCC)C1c1ccccc1 (stereo not drawn)	u	u	-4.2%	7.3%	-8.6%	0.3%	x	x
CC(=O)N1CCN(C2=NC(=O)/C(=C\c3cccs3)S2)CC1	-22.8%	-15.7%	5.9%	-4.4%	-11.9%	-20.7%	x	x
O=S(=O)(c1ccc2nnn(OCc3ccccc3)c2c1)N1CCOCC1	4.0%	-3.3%	-10.5%	-15.3%	-10.2%	u	x	x
N#Cc1ccccc1NC(=O)CSc1nnc(N)s1	x	x	-7.6%	x	x	x	x	x
O=C(Nc1ccc([N+](=O)[O-])cc1)Nc1ccc(OC(F)F)c(Cl)c1	1.85µM*	-14.6%	-9.8%	-1.6%	-18.9%	u	7.05µM*	8.87µM*
O=C(N/N=C/c1cccnc1)c1cccc(Cl)c1	28.2%	26.3%	-7.9%	3.7%	-7.2%	3.1%	x	x
O=C(COc1ccccc1)NNc1c2ccccc2nc2ccccc12	5.22µM*	-12.4%	7.3%	-24.4%	-4.7%	1µM*	1.58µM*	-94.4%
O=C1/C(=C/c2ccccc2)C[C@@]2(O)[C@H]3Cc4ccc(O)c5c4[C@@]2(CCN3CC2CC2)C1O5 (stereo partly drawn)	x	x	x	12.3%	-21.2%	3.16µM*	6.28µM*	9.95µM*
CN1CCN(c2ccc(NC(=S)NC(=O)c3cccc4c(Br)cccc34)cc2)CC1	u	-35.2%	u	-0.3%	-10.3%	u	x	x
NC(=O)c1c(-c2ccccc2)oc2ccc(O)cc12	28.8%	x	2.1%	2.7%	-10.1%	1.8%	x	x
COC(=O)c1[nH]c2cccc(OC)c2c1NC(=O)CCN1CCN(c2ccccc2OC)CC1	u	-8.5%	4.1%	-2.2%	42.3%	-29.9%	x	x
CCCn1c2c(c(O)c(C(=O)Nc3ncccc3O)c1=O)CCCC2	5.3%	-19.7%	-15.2%	-8.4%	19.1%	3.8%	x	x
Cc1noc(/C=C/c2ccccc2F)c1S(=O)(=O)N1CCC(C(=O)N2CCN(C)CC2)CC1	-0.7%	-19.7%	0.1%	-9.2%	2.4%	3.98µM*	22.3µM*	u
C/C(CC1CC2=C(CC1(C)C)C(C)(C)CCC2)=N\NC(N)=S (stereo not drawn)	x	1.04µM*	13.9%	34.0%	-26.0%	5.62µM*	14.1µM*	u

Screening results: PubChem BioAssay, National Center for Advancing Translational Sciences (NCATS)
